We go through 14 compounds from PubChem BioAssay (Tox21).

The nature of assay [1]: qHTS assay to identify small molecule agonists of the peroxisome proliferator-activated receptor delta (PPARd) signaling pathway - cell viability counter screen (AID 743211). Also: potency is read from the fitted curve at half-maximal effect; nearly all actives have a fitted effect of over 55% in size. In short, it runs like this: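 Viability of GeneBLAzer PPARd UAS-bla HEK293H cells was assessed after 17 h compound incubation at 37C, using CellTiter-Glo reagent added after the reporter read and luminescence recorded 30 min later.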

Assay [2] deals with Peroxisome proliferator-activated receptor delta (Homo sapiens) (UniProt Q03181). The assay can be described thus: qHTS assay to identify small molecule agonists of the peroxisome proliferator-activated receptor delta (PPARd) signaling pathway (AID 743212; calls by dose curve). Put shortly: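 GeneBLAzer PPARd UAS-bla HEK293H cells (beta-lactamase reporter under UAS control), plated and rested 5 h at 37 C, then exposed to compounds in DMSO at 37 C; LiveBLAzer B/G FRET substrate added, 2 h room temperature, fluorescence read.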
Chain of Peroxisome proliferator-activated receptor delta (Homo sapiens) (Q03181 whole entry, looked up): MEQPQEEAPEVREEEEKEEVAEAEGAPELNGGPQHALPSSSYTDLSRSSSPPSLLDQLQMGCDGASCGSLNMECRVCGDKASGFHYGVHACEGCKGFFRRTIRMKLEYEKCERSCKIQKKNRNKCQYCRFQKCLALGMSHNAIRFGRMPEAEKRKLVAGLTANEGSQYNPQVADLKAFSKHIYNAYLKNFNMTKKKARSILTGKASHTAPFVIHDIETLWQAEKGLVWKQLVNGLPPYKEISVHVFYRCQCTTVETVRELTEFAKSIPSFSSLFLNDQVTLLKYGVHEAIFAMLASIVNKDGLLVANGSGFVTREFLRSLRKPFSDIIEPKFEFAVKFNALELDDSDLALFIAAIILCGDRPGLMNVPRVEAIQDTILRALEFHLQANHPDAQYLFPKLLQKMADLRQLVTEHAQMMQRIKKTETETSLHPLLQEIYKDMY

A short description of assay [3]: qHTS assay to identify small molecule antagonists of the peroxisome proliferator-activated receptor delta (PPARd) signaling pathway - cell viability counter screen (AID 743213). Also: nearly all actives have a fitted effect of over 50% in size. Also: potency is read from the fitted curve at half-maximal effect. In short, it runs like this:
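Luminescence from CellTiter-Glo, added after the bla read and incubated 30 min at room temperature, gives viability of HEK293H PPARd-bla cells exposed to compounds for 17 h at 37 C with 300 nM L165041.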

A short description of assay [4]: qHTS assay to identify small molecule agonists of the farnesoid-X-receptor (FXR) signaling pathway - cell viability counter screen (AID 743218). Also: nearly all actives have a fitted effect of over 45% in size. Also: potency is read from the fitted curve at half-maximal effect. Put shortly: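 Cytotoxicity counter-screen run in parallel, same wells: FXR-UAS-bla HEK 293T cells dosed 16 h at 37 C, viability read by CellTiter-Glo luminescence after 30 min at room temperature.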
The nature of assay [5]: qHTS assay to identify small molecule antagonists of the farnesoid-X-receptor (FXR) signaling pathway - cell viability counter screen (AID 743221; active = well fitted cell-killing curve with a large enough effect in the repeat runs, not every such curve was filed as active; also: nearly all actives have a fitted effect of over 50% in size; also: potency is read from the fitted curve at half-maximal effect). Put shortly:
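Quantitative HTS of the Tox21 10K library run in parallel with the beta-lactamase reporter read. HEK 293T cells carrying a UAS-driven bla reporter got compound and 50 uM CDCA (final) for 16 h; ATP-based luminescence followed.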

In assay [6] the target is Vitamin D3 receptor (Homo sapiens) (UniProt P11473). In words: qHTS assay to identify small molecule agonists of the vitamin D receptor (VDR) signaling pathway (AID 743222; calls by dose curve). In short, it runs like this:
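Quantitative HTS agonist-mode screen: compounds in DMSO were pin-transferred onto VDR-bla cells and incubated 16 h at 37C, 5% CO2. Reporter activity was detected with LiveBLAzer B/G FRET substrate after 2 h at room temperature.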

The target is the same in assay [7]. In words: qHTS assay to identify small molecule antagonists of the vitamin D receptor (VDR) signaling pathway (AID 743223; active = well fitted inhibition curve with a large enough effect in the signal ratio in the repeat runs, not every such curve was filed as active; the % refers to the signal ratio; also: potency is read from the fitted curve at half-maximal effect). Put shortly:
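Fluorescence from LiveBLAzer B/G FRET substrate, read after 2 h at room temperature, reflects beta-lactamase reporter activity in VDR-bla cells treated 16 h at 37C with compounds and agonist 1alpha,25-dihydroxyvitamin D3 (3 nM final).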

Assay [8] can be described thus: qHTS assay to identify small molecule agonists of the vitamin D receptor (VDR) signaling pathway - cell viability counter screen (AID 743224). Also: potency is read from the fitted curve at half-maximal effect; nearly all actives have a fitted effect of over 50% in size. Put shortly: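 Viability is measured in the same wells as the VDR-bla reporter assay: after 16 h compound treatment and 2 h substrate loading, CellTiter-Glo is added and luminescence read 30 min later.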
The nature of assay [9]: qHTS assay to identify small molecule antagonists of the retinoid-related orphan receptor gamma (ROR-gamma) signaling pathway - cell viability counter screen (AID 1159520). Also: nearly all actives have a fitted effect of over 50% in size. Also: potency is read from the fitted curve at half-maximal effect. In short, it runs like this: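 Tet-on ROR gamma CHO cells (1,000/well) were plated 4 hr, given compounds in DMSO for 2 hr at 37 C, then induced with 1 uM final doxycycline for 16 hr. Viability was read as ATP by CellTiter-Glo luminescence after 30 min.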

The nature of assay [10]: qHTS assay to identify small molecule agonists of the RXR signaling pathway - cell viability counter screen (AID 1159529). Also: nearly all actives have a fitted effect of over 50% in size. Also: potency is read from the fitted curve at half-maximal effect. Put shortly:
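Cell viability is measured by CellTiter-Glo luminescence, 30 min at room temperature, in wells already read for beta-lactamase. Engineered HEK 293T cells (RXR-alpha-UAS-bla) are dosed 16 hr at 37 C. Tetraoctyl ammonium bromide serves as positive control.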

Assay [11] in a line: qHTS assay to identify small molecule antagonists of the retinoid acid receptor (RAR) signaling pathway - cell viability counter screen (AID 1159551). Also: nearly all actives have a fitted effect of over 35% in size. Also: potency is read from the fitted curve at half-maximal effect. Put shortly:
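Cytotoxicity counter screen in C3RL4 cells: 6 h compound exposure with 1 uM retinol (final), viability from cellular ATP by luminescence.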

The nature of assay [12]: qHTS assay to identify small molecule antagonists of the retinoic acid receptor (RAR) signaling pathway (AID 1159552; also: nearly all actives have a fitted effect of over 50% in size; also: potency is read from the fitted curve at half-maximal effect). Put shortly:
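Quantitative HTS in C3RL4 RARE-luciferase reporter cells. Compounds were added with 1 uM (final) retinol; luminescence was read after 6 hr.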

In assay [13] the target is Bile acid receptor (Homo sapiens) (UniProt Q96RI1). The assay can be described thus: qHTS assay to identify small molecule agonists of the farnesoid-X-receptor (FXR) signaling pathway (AID 743220; active = well fitted activation curve with a large enough effect in the signal ratio in the repeat runs, not every such curve was filed as active; the % refers to the signal ratio). Put shortly: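 Beta-lactamase reporter under UAS control in GeneBLAzer FXR HEK 293T cells (5000/well) measured with LiveBLAzer FRET substrate after 2 h at room temperature. Compound exposure lasted 16 h at 37C.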
Chain of Bile acid receptor (Homo sapiens) (Q96RI1 whole entry, looked up): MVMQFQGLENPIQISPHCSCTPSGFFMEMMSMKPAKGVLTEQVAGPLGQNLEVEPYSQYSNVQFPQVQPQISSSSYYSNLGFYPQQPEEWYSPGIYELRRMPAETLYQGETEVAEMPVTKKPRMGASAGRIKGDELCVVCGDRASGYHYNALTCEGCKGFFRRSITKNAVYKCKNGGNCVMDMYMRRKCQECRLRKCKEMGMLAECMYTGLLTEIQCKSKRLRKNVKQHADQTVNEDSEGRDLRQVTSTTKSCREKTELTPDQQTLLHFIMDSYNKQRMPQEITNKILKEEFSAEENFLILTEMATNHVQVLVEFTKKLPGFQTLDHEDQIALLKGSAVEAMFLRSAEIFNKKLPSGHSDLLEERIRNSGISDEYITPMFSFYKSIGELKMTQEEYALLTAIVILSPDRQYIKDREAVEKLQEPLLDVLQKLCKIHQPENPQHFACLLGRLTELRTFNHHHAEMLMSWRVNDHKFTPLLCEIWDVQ

Assay [14] can be described thus: qHTS assay to identify small molecule antagonists of the vitamin D receptor (VDR) signaling pathway - cell viability counter screen (AID 743225). Also: nearly all actives have a fitted effect of over 50% in size. Also: potency is read from the fitted curve at half-maximal effect. In short, it runs like this:
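Cells (VDR-UAS-bla HEK 293T) are plated, rested 4 h at 37C, dosed with compound and 3 nM final 1-alpha,25-dihydroxy vitamin D3, and incubated 16 h. Viability is taken from CellTiter-Glo luminescence in the reporter wells.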

Assay [15] is described as follows: qHTS assay to identify small molecule agonists of the AP-1 signaling pathway (AID 1159526; calls by dose curve).
Assay [16] deals with Retinoic acid receptor RXR-alpha (Homo sapiens) (UniProt P19793). In words: qHTS assay to identify small molecule agonists of the RXR signaling pathway (AID 1159527; calls by dose curve; also: nearly all actives have a fitted effect of over 35% in size). In short, it runs like this:
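qHTS of the Tox21 10K library in GeneBLAzer RXR-alpha HEK 293T cells carrying a beta-lactamase reporter […]; 16 hr treatment, 9-cis retinoic acid as agonist control, FRET read-out.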

The target in assay [17] is Peroxisome proliferator-activated receptor delta (Homo sapiens) (UniProt Q03181). The assay can be described thus: qHTS assay to identify small molecule antagonists of the peroxisome proliferator-activated receptor delta (PPARd) signaling pathway (AID 743215; active = well fitted inhibition curve with a large enough effect in the signal ratio in the repeat runs, not every such curve was filed as active; the % refers to the signal ratio;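 also: cells stimulated with agonist L165041 at 300 nM final during compound exposure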; also: potency is read from the fitted curve at half-maximal effect). Put shortly:
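Inhibition of L165041-driven (300 nM final) PPARd signaling is scored in HEK293H UAS-bla cells. Exposure lasts 17 h at 37 C; beta-lactamase activity is then read by FRET substrate fluorescence after 2 h at room temperature.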

Assay [18] in a line: qHTS assay to identify small molecule agonists of the AP-1 signaling pathway - cell viability counter screen (AID 1159525; calls by dose curve; also: nearly all actives have a fitted effect of over 55% in size; also: potency is read from the fitted curve at half-maximal effect). In short, it runs like this:
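ME-180 AP-1-bla, 2500 cells/well, Opti-MEM + 0.5% dialyzed FBS; overnight 37 °C; cpd 15-pt titration, 5 h 37 °C; CellTiter-Glo 30 min RT; luminescence read; normalised to TOAB and DMSO controls.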

Results filed as inconclusive are left out. A number with no mark means an inactive call. Calls of active or inactive are those of the source. Unless noted, calls follow the shape of the dose curve; as a rule, active = well fitted curve in the direction sought with a large enough effect in the repeat runs; inconclusive = weak or mixed curves; inactive = no such curve, though single readings can be large; an effect the other way counts as inactive or inconclusive.

Chain of Vitamin D3 receptor (Homo sapiens) (P11473 whole entry, looked up): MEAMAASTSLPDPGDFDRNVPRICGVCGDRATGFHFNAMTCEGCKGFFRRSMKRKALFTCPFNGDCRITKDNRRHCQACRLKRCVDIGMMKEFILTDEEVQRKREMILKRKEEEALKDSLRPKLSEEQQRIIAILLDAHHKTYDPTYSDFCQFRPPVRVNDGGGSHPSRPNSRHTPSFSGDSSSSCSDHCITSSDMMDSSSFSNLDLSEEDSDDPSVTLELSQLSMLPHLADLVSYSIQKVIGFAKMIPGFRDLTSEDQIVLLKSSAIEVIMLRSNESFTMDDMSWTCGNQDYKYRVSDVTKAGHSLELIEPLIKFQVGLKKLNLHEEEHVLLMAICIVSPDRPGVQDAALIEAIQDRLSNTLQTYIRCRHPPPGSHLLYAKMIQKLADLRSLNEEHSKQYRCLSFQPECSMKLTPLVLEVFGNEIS
Chain of Retinoic acid receptor RXR-alpha (Homo sapiens) (P19793 whole entry, looked up): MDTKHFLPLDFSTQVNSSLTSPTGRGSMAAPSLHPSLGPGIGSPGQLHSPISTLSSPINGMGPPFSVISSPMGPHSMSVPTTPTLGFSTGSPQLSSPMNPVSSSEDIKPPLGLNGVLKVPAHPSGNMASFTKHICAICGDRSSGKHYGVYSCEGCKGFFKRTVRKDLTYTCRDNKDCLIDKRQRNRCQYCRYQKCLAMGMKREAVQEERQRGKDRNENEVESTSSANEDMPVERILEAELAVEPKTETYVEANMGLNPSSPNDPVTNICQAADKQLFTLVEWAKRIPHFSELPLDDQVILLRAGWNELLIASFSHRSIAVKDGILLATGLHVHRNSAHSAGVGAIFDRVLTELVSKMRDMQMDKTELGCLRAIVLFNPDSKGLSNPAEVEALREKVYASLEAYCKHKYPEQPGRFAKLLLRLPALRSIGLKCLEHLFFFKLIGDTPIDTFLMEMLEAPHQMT

On to `CCCCCCCCCCCCCCCCC(C(=O)O)C(O)(CC(=O)O)C(=O)O` (configuration not stated), for which the Potency in assay [1] is 13.3 µM (active); in assay [3] it was 18.8 µM (active); in [4], 18.8 µM (active); in [5], 23.7 µM (active); in [8], 26.6 µM (active); in assay [10] it was 19 µM (active). The compound was called inactive in [2] and in [6]. The Potency entry in [7], in assay [9], in assay [11] and in assay [12] was “inactive” each time.

For the compound `C[C@H]1O[C@@H](O[C@H]2CC[C@@]3(C)[C@H](CC[C@@H]4[C@@H]3C[C@@H](O)[C@]3(C)[C@@H](C5=CC(=O)OC5)CC[C@]43O)C2)C[C@H](O)[C@@H]1O[C@H]1C[C@H](O)[C@H](O[C@H]2C[C@H](O)[C@H](O[C@@H]3O[C@H](CO)[C@@H](O)[C@H](O)[C@H]3O)[C@@H](C)O2)[C@@H](C)O1`, the Potency in assay [1] was 0.298 µM (active); in assay [8] it was 0.298 µM (active); in assay [14] it was 0.338 µM (active). Moreover, the outcome in [13] was inactive. Also, the Potency entry in assay [9], in assay [15], in [11] and in assay [12] was “inactive” throughout.

For `CCc1cccc(C)c1N(C(=O)CS(=O)(=O)O)C(C)COC` (configuration not stated), the Potency result in [9], in assay [16], in [10], in assay [11] and in assay [12] was “inactive” each time.

On to `CCCCCCCCOC(=O)c1cc(O)c(O)c(O)c1`, for which the Potency is 43.6 µM (active) in assay [1]; 43.6 µM (active) in assay [3]; 49 µM (active) in assay [17]; 54.9 µM (active) in [7]; 24.5 µM (active) in assay [8]; 27.5 µM (active) in assay [14]. The Potency in assay [9] is 2.43 µM (active); in assay [18], 54.9 µM (active); in assay [10], 43.6 µM (active). Further, the result in assay [2] and in assay [6] was inactive. Also, the Potency result in [11] and in assay [12] was “inactive” throughout.

For `CN(C[C@@H](CC[N+]12CCC(C3CCCCC3)(CC1)CC2)c1ccc(Cl)c(Cl)c1)C(=O)c1cc(C(F)(F)F)cc(C(F)(F)F)c1`, the Potency in assay [1] is 17.4 µM (active); in assay [3], 24.5 µM (active); in assay [4], 54.9 µM (active); in [5] it was 27.5 µM (active); in [8], 17.4 µM (active); in assay [14] it was 27.5 µM (active). Further, the Potency was 48.6 µM (active) in assay [9], 17.4 µM (active) in assay [10] and 54.5 µM (active) in assay [11].

On to `CN1CCN(CCCN2c3ccccc3Sc3ccc(C(F)(F)F)cc32)CC1`, for which the Potency in [1] is 18.8 µM (active); in assay [3] it was 26.6 µM (active); in [4], 26.6 µM (active); in assay [5], 26.6 µM (active); in assay [14] it was 23.9 µM (active); in [10] it was 21.3 µM (active). For the same compound, in assay [12], the Potency is 23.7 µM (active). Also, the compound was classed as inactive in assay [13]. Further, the Potency result in [9] and in assay [11] was “inactive” in each case.

For `Cc1ccc(Cl)c(N)c1Cl`, the compound was called inactive in assay [2]. Moreover, the Potency entry in assay [5], in [14], in assay [9], in assay [18] and in assay [11] was “inactive” each time. Further, the results for the Potency in [8] and in assay [10] were 38.9 µM (active) and 49 µM (active), respectively.

Take `Clc1nc(C(Cl)(Cl)Cl)c(Cl)c(Cl)c1Cl`: the Potency in assay [1] is 34.7 µM (active); in [8], 49 µM (active); in assay [9], 30.6 µM (active); in assay [10], 43.6 µM (active). Further, the Potency result in assay [3], in [17], in assay [4], in assay [14] and in [18] was “inactive” each time. Moreover, in assay [13], the compound was classed as inactive.

For the compound `O=C1OC(=O)c2cc(-c3ccc4c(c3)C(=O)OC4=O)ccc21`, the Potency in assay [3] was 54.9 µM (active); in assay [8], 38.9 µM (active). In addition, the Potency entry in [5], in assay [7], in assay [14], in assay [9], in assay [18] and in [10] was “inactive” in each case. For the same compound, the Potency result in assay [11] and in assay [12] was “inactive” in each case. Further, in assay [6], the compound was called inactive.

As to `ClC(c1ccccc1)(c1ccccc1)c1ccccc1`, the Potency entry in assay [9], in [18], in assay [15], in [10], in assay [11] and in [12] was “inactive” in each case.

For the compound `Cc1ccc2sc3cccc(C)c3c2c1`, the Potency entry in assay [9], in assay [15], in [16] and in assay [11] was “inactive” each time.

On to `C=CC(=O)O[C@H]1C[C@@H]2CC[C@@]1(C)C2(C)C`, for which the Potency result in assay [9], in assay [15], in [16], in [10], in [11] and in assay [12] was “inactive” in each case.

For the compound `CCOC=C(C(=O)OCC)C(=O)OCC`, the Potency result in [9], in [18], in assay [16], in assay [10], in [11] and in [12] was “inactive” throughout.

For the compound `O=C(CCCCCCCCc1cccnc1)N1CCC(C=C(c2ccccc2)c2ccccc2)CC1`, the figures for the Potency in assay [1], in [4] and in assay [9] were 12.3 µM (active), 24.5 µM (active) and 68.6 µM (active), respectively. Moreover, the Potency entry in [5], in assay [7], in assay [14], in assay [18], in [11] and in assay [12] was “inactive” in each case.
